These are literature values, as cited in PubChem BioAssay AID977611.

The nature of this series: PubChem AID 977611. The following applies: PDB protein-ligand complexes, literature Kd.

Screen size: about 3,900 compounds; about 3,900 (100%) were called active. The limit is not given here; nearly all actives have Kd up to about 4200 µM. So high a share suggests a set chosen from earlier hits. The list shows a part of the results. Numbered stars: 1 amine (or outer) side, 2 acyl side, 3 side chain; on linkers, the order of the positions; unused ones are H or OH. *1 amine or outer side, *2 acyl side, *3 side chain or, on linkers, in order; H or OH if unused. Positions of bridges follow the written chain, without caps; N, C: chain ends. Where a SMILES comes first, the peptide text is derived from it. Non-standard residues stand in square brackets, D forms with d. Square brackets hold non-standard residues; d marks the D form. Residues, ends and D or L forms follow the SMILES beside them. Bridges are numbered along the chain shown (N, C = ends). Peptide text beside a SMILES is read from it. [ ]: non-standard residue; d: D form. Lys(Me3) = C[N+](C)(C)CCCC[C@H](N)C(=O)O; Orn(CH(NH2)2) = NC(N)NCCC[C@H](N)C(=O)O; X2 = CNC(N)NCCC[C@H](N[*:1])C(=O)[*:2]; TBMB = c1c(C[*:1])cc(C[*:3])cc1C[*:2]

For the compound `CC(C)C[C@@H]1NC(=O)[C@H](CCCNC(N)N)NC(=O)[C@H](CCCNC(N)N)NC(=O)[C@H]([C@@H](C)O)NC(=O)[C@H](CO)NC(=O)[C@H](CC(C)C)NC(=O)[C@H](CC(=O)O)NC(=O)[C@H](Cc2ccccc2)NC(=O)[C@H](CCC(N)=O)NC(=O)[C@@H](N)CSSC[C@@H](C(=O)O)NC(=O)[C@H](CCCCN)NC1=O`, where the note is “protein: cetuximab Fab, PDB entry 4gw1”, the equilibrium dissociation constant (Kd) is 0.43 µM (active).
Consider `CC(C)C[C@@H]1NC(=O)[C@H](C)NC(=O)[C@H](CCCNC(N)N)NC(=O)[C@H](CO)NC(=O)[C@H](CO)NC(=O)[C@H](CC(C)C)NC(=O)[C@H](CC(N)=O)NC(=O)[C@H](Cc2ccc(O)cc2)NC(=O)[C@H](CCC(N)=O)NC(=O)[C@@H](N)CSSC[C@@H](C(=O)O)NC(=O)[C@H](CCCCN)NC1=O`, for which, where the note is “protein: cetuximab Fab, PDB entry 4gw5”, the equilibrium dissociation constant (Kd) is 3.5 µM (active).
`CSCC[C@@H]1NC(=O)[C@H](CCC(=O)O)NC(=O)[C@H](Cc2ccc(O)cc2)NC(=O)[C@H](CO)NC(=O)[C@H](CC(=O)O)NC(=O)[C@H](C)NC(=O)CNC(=O)[C@@H](N)CSSC[C@@H](C(=O)O)NC(=O)[C@H](CCCCN)NC(=O)[C@H](CCCNC(N)N)NC(=O)[C@H](C(C)C)NC(=O)CNC(=O)[C@H](CC(=O)O)NC(=O)[C@H](CCC(=O)O)NC(=O)[C@H](CCC(=O)O)NC1=O` (H-CGADSYEMEEDGV[Orn(CH(NH2)2)]KC-OH; disulfide 1-16): the Kd (protein: mAb175 Antibody targeting a locally misfolded region of tumor associated EGFR, PDB entry 3g5y) was 0.035 µM (active) and the Kd (protein: mAb806 Antibody targeting a locally misfolded region of tumor associated EGFR, PDB entry 3g5v) is 0.016 µM (active).
Consider `CC(C)[C@@H]1NC(=O)[C@H](CCC(=O)O)NC(=O)[C@H](Cc2ccc(O)cc2)NC(=O)[C@H](CCCNC(N)N)NC(=O)[C@H](CO)NC(=O)[C@@H](NC(=O)[C@H](C)N)CSCc2cc3cc(c2)CSC[C@H](NC(=O)[C@H](CC(=O)O)NC1=O)C(=O)N[C@@H](CCCNC(N)N)C(=O)NCC(=O)N[C@@H](CCCNC(N)N)C(=O)NCC(=O)N[C@@H](CO)C(=O)N[C@@H](C)C(=O)N[C@H](C(=O)O)CSC3` (H-ACS[Orn(CH(NH2)2)]YEVDC[Orn(CH(NH2)2)]G[Orn(CH(NH2)2)]GSAC-OH; linker 2-9-16 via TBMB), for which, where the note is “protein: Urokinase-type plasminogen activator, PDB entry 3qn7”, the dissociation constant Kd is 0.157 µM (active).
As for `OC(C[n+]1cccc(F)c1)([P+](O)(O)O)[P+](O)(O)O`, where the note is “protein: Leshmaniasis major Farnesyl diphosphate synthase, PDB entry 4k10”, the dissociation constant Kd was 0.12 µM (active).
With `OC(C[n+]1cccc(-c2ccccc2)c1)([P+](O)(O)O)[P+](O)(O)O`, the Kd (protein: Leshmaniasis major Farnesyl diphosphate synthase, PDB entry 4jzb) is 0.342 µM (active).
For `Oc1ccccc1CNc1cc(NCc2ccccc2O)ncn1`, where the note is “protein: Caspase-6, PDB entry 4nbn”, the Kd was 44 µM (active).
For the compound `Cc1cccnc1NCc1ccccc1O`, where the note is “protein: proCaspase-6, PDB entry 4nbk”, the Kd was 136 µM (active).
For the compound `C[C@@H]1OC[C@@H](O)[C@H](O)[C@@H]1O`, the dissociation constant (Kd) (protein: PUTATIVE FUCOSE-BINDING LECTIN PROTEIN(R17A mutant), PDB entry 3zi8) is 2.2 µM (active).
On to `C=C(CC[C@]12O[C@H](C(=O)O)[C@@](O)(C(=O)O)[C@](C(=O)O)(O1)[C@H](OC(=O)/C=C/[C@@H](C)C[C@@H](C)CC)[C@H]2O)[C@@H](OC(C)=O)[C@H](C)Cc1ccccc1`, for which the dissociation constant Kd was 0.0097 µM (active) (protein: Dehydrosqualene synthase, PDB entry 3vje) and 0.0189 µM (active) (protein: Squalene synthase, PDB entry 3vjc).
On to `COc1ccc(CNC(=O)c2cc3ccccc3cc2CN(C)Cc2cccc(OC)c2C(=O)O)cc1`, for which the dissociation constant Kd (protein: HIV integrase, PDB entry 4cig) is 214 µM (active).
For `COc1ccc(CNC(=O)c2cc3c(cc2CN(C)Cc2cccc(OC)c2C(=O)O)OCO3)cc1`, the Kd (protein: HIV integrase, PDB entry 4cjr) is 793 µM (active).
On to `C=CCN(Cc1ccccc1C(=O)NCc1ccc(OC)cc1)Cc1ccc2c(c1C(=O)O)OC[C@H](CCC(=O)O)O2`, for which, under “protein: INTEGRASE, PDB entry 4ceb”, the equilibrium dissociation constant (Kd) is 1080 µM (active).
Regarding `O=C(O)CCC(=O)C1=CC=C[C@@H](O)[C@@H]1C(=O)O`, for the setting “protein: E. Coli 2-succinyl-6-hydroxy-2,4-cyclohexadiene-1-carboxylate synthase (MenH), PDB entry 4myd”, the Kd is 28 µM (active).
With `Nc1ccc(C(=O)N[C@@H](C(=O)NO)c2ccc(-n3cccn3)cc2)cc1`, the Kd (protein: M17 leucyl aminopeptidase A-M17, PDB entry 4r7m) was 0.011 µM (active).
Turning to `COC(=O)N1CC[C@@H]2[C@H]1CCC[C@@]2(O)C#Cc1cccc(C)c1`, for the setting “protein: Metabotropic glutamate receptor 5, Lysozyme, Metabotropic glutamate receptor 5 chimera, PDB entry 4oo9”, the Kd is 0.00086 µM (active).
`CO[C@@H]1O[C@@H](C(=O)O)[C@@H](O[C@H]2O[C@H](COS(O)(O)O)[C@@H](O)[C@H](O)[C@H]2NS(O)(O)O)[C@H](O)[C@H]1OS(O)(O)O`: the equilibrium dissociation constant (Kd) (protein: Fibroblast growth factor 2 FGF2, PDB entry 4oef) was 17.5 µM (active).
For `CO[C@@H]1O[C@@H](C(=O)O)[C@@H](O[C@H]2O[C@H](COS(O)(O)O)[C@@H](O)[C@H](OS(O)(O)O)[C@H]2NS(O)(O)O)[C@H](O)[C@H]1OS(O)(O)O`, the Kd (protein: Fibroblast growth factor 2 FGF2, PDB entry 4oeg) was 9.01 µM (active).
Turning to `O=C(O)[C@@H]1O[C@@H](O)[C@H](OS(O)(O)O)[C@@H](O)[C@@H]1O[C@H]1O[C@H](COS(O)(O)O)[C@@H](O[C@@H]2O[C@@H](C(=O)O)[C@@H](O[C@H]3O[C@H](COS(O)(O)O)[C@@H](O[C@@H]4O[C@@H](C(=O)O)[C@@H](O[C@H]5O[C@H](COS(O)(O)O)[C@@H](O)[C@H](O)[C@H]5NS(O)(O)O)[C@H](O)[C@H]4OS(O)(O)O)[C@H](O)[C@H]3NS(O)(O)O)[C@H](O)[C@H]2OS(O)(O)O)[C@H](O)[C@H]1NS(O)(O)O`, under “protein: SONIC HEDGEHOG PROTEIN, PDB entry 4c4n”, the dissociation constant Kd is 0.8 µM (active).
For the compound `CO[C@@H]1O[C@@H](C(=O)O)[C@@H](O[C@H]2O[C@H](CO)[C@@H](O)[C@H](OS(O)(O)O)[C@H]2NS(O)(O)O)[C@H](O)[C@H]1OS(O)(O)O`, the equilibrium dissociation constant (Kd) (protein: Fibroblast growth factor 2 FGF2, PDB entry 4oee) is 1.73 µM (active).
As for `O=C(O)[C@H]1CCCN1C(=O)CCCCC(=O)N1CCC[C@@H]1C(=O)O`, the Kd (protein: Serum Amyloid P Component, PDB entry 4avt) is 0.0088 µM (active).
Consider `CC(C)[C@@H]1NC(=O)[C@@H](NC(=O)[C@H](Cc2ccc(O)cc2)NC(=O)[C@@H]2CCCN2C(=O)[C@H](C)N)CSSC[C@@H](C(N)=O)NC(=O)[C@H](CO)NC(=O)[C@H](Cc2c[nH]c3ccccc23)NC(=O)[C@H](CO)NC(=O)CCNC(=O)[C@H](CCCN=C(N)N)NC(=O)[C@H](Cc2ccc(O)cc2)NC1=O`, for which, where the note is “protein: Ephrin type-A receptor 4 EphA4 LBD, PDB entry 4w4z”, the Kd was 0.03 µM (active).
Turning to `CC(C)[C@@H]1NC(=O)[C@@H](NC(=O)[C@H](Cc2ccc(O)cc2)NC(=O)[C@@H]2CCCN2C(=O)[C@H](C)N)CSSC[C@@H](C(=O)O)NC(=O)[C@H](CO)NC(=O)[C@H](Cc2c[nH]c3ccccc23)NC(=O)[C@H](CO)NC(=O)CNC(=O)[C@H](CCCN=C(N)N)NC(=O)[C@H](Cc2ccc(O)cc2)NC1=O`, under “protein: Ephrin type-A receptor 4 EphA4 LBD, PDB entry 4w50”, the equilibrium dissociation constant (Kd) was 1.4 µM (active).
Turning to `CC(C)C[C@H](N)C(=O)N[C@@H](C)C(=O)N[C@H](C(=O)N[C@@H](CCCCN)C(=O)N[C@@H](C)C(=O)N[C@@H](C)C(=O)N[C@@H](CCCNC(N)N)C(=O)N[C@@H](CCCC[N+](C)(C)C)C(=O)N[C@@H](CO)C(=O)O)[C@@H](C)O` (H-LATKAA[Orn(CH(NH2)2)][Lys(Me3)]S-OH), the dissociation constant (Kd) (protein: Polycomb protein, PDB entry 1pdq) was 5 µM (active).
For the compound `C[C@H](N)C(=O)N[C@@H](CCCNC(N)N)C(=O)N[C@H](C(=O)N[C@@H](CCCCN)C(=O)N[C@@H](CCC(N)=O)C(=O)N[C@H](C(=O)N[C@@H](C)C(=O)N[C@@H](CCCNC(N)N)C(=O)N[C@@H](CCCC[N+](C)(C)C)C(=O)N[C@@H](CO)C(=O)O)[C@@H](C)O)[C@@H](C)O`, the Kd (protein: Histone-lysine N-methyltransferase NSD3, PDB entry 4gng) is 290 µM (active).
Take `C[C@H](NC(=O)[C@@H](NC(=O)[C@H](CCC(N)=O)NC(=O)[C@H](CCCCN)NC(=O)[C@@H](N)[C@@H](C)O)[C@@H](C)O)C(=O)N[C@@H](CCCNC(N)N)C(=O)N[C@@H](CCCC[N+](C)(C)C)C(=O)N[C@@H](CO)C(=O)O` (H-TKQTA[Orn(CH(NH2)2)][Lys(Me3)]S-OH): the dissociation constant (Kd) (protein: SHH1 SAWADEE, PDB entry 4iur) is 2.63 µM (active).
Regarding `CNC(N)NCCC[C@H](NC(=O)[C@H](C)N)C(=O)N[C@H](C(=O)N[C@@H](CCCC[N+](C)(C)C)C(=O)N[C@@H](CCC(N)=O)C(=O)N[C@H](C(=O)N[C@@H](C)C(=O)N[C@@H](CCCNC(N)N)C(=O)N[C@@H](CCCCN)C(=O)N[C@@H](C)C(=O)N[C@@H](C)C(=O)NCC(=O)O)[C@@H](C)O)[C@@H](C)O` (some centres undefined) (H-A[X2]T[Lys(Me3)]QTA[Orn(CH(NH2)2)]KAAG-OH), where the note is “protein: RAG2-PHD, PDB entry 2v85”, the Kd was 34.6 µM (active).

For orientation: Kd means a measure of binding affinity in units of concentration.
